We go through seven compounds from PubChem BioAssay (NCI).

The structures appear in SMILES notation. This is part of a sample that, as a whole, favours compounds with a hit. Of some 83,000 tested, about 20% had one in any assay.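 Single-dose data. Exposure time 48 hours. Values below 10 considered active.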 Unmarked numbers belong to inactive results. Active and inactive are the calls of the source.

The test system of this assay is HL-60(TB) leukemia. Nature of the assay: NCI-60 one-dose screen, 48 h (100 = growth as untreated, 0 = no growth, -100 = all killed). The settings on record: 10 µM unless noted.
Turning to `c1ccc2c(NCCCN3CCOCC3)c3oc4ccccc4c3nc2c1`, the growth is -21.5% (active). To `O=C(N/N=C/c1cccs1)c1[nH]c2ccc(Br)cc2c1-c1ccccc1` belongs -48.3% (active); to `CC(C)(C)OC(=O)N1CCN(S(=O)(=O)/N=C2\NC(=O)NC2=C(Cl)Cl)CC1`, 40.3%. To `CCn1c(SCC(=O)Nc2cccc(C(=O)/C=C/c3cc(OC)c(OC)c(OC)c3)c2)nc2ccccc2c1=O` belongs 48%; to `CC[C@H](CO)Nc1ccc2ncc(C#Cc3cncc(C(=O)Nc4ccc(CN5CCN(C)CC5)c(C(F)(F)F)c4)c3)n2n1`, -46.3% (active). Turning to `C=CCN(C)S(=O)(=O)/N=C1\NC(=O)NC1=C(Cl)Cl`, the growth was -51.7% (active). To `CCCCCCNC(=O)Oc1ccc(/C(=C(\C)c2ccc(OC)cc2)c2ccc(OCCN(C)C)cc2)cc1` belongs 56.3%.
